Read-out in assay [1]: TIMP metallopeptidase inhibitor 1 (TIMP1), TIMP1 (gene 7076)
As to the kind of experiment: BSK_hDFCGF_TIMP1: BioMAP Diversity Plus: hDFCGF Assay for TIMP metallopeptidase inhibitor 1 (TIMP1) Biomarker Activity (AID 2283062). The note with it: primary human foreskin fibroblasts; actives raise or lower the signal. The method, boiled down: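 ELISA readout of TIMP-1 from human dermal foreskin fibroblast cultures 24 h post-dosing. Curves were fitted in both directions against DMSO baseline, with SRB total-protein staining in parallel cultures as a cytotoxicity check.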

Read-out in assay [2]: Monokine induced gamma interferon (MIG), CXCL9 (gene 4283)
Description: BSK_hDFCGF_MIG: BioMAP Diversity Plus: hDFCGF Assay for Monokine induced gamma interferon (MIG) Biomarker Activity (AID 2283063). The note with it: primary human foreskin fibroblasts; actives raise or lower the signal. The method, boiled down: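 Fibroblasts (human foreskin, primary) dosed, 24 h, MIG by ELISA; fit bidirectional vs DMSO.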

Read-out in assay [3]: Matrix Metallopeptidase 1 (MMP1), MMP1 (gene 4312)
Description: BSK_hDFCGF_MMP1: BioMAP Diversity Plus: hDFCGF Assay for Matrix Metallopeptidase 1 (MMP1) Biomarker Activity (AID 2283064). The note with it: primary human foreskin fibroblasts; actives raise or lower the signal. An outline of the steps: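 Human foreskin fibroblasts exposed to chemical for 24 h; MMP1 detected by ELISA, with DMSO as baseline for bidirectional fitting.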

Read-out in assay [4]: Plasminogen activator inhibitor-1 (PAI1), SERPINE1 (gene 5054)
As to the kind of experiment: BSK_hDFCGF_PAI1: BioMAP Diversity Plus: hDFCGF Assay for Plasminogen activator inhibitor-1 (PAI1) Biomarker Activity (AID 2283066). The note with it: primary human foreskin fibroblasts; actives raise or lower the signal. An outline of the steps:
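PAI-1 levels in human dermal foreskin fibroblasts were quantified by ELISA 24 h after dosing, with gain or loss analysed against DMSO. Overt cytotoxicity was checked by sulforhodamine B total-protein staining in parallel cultures.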

Read-out in assay [5]: Intercellular Adhesion Molecule 1 (ICAM1), ICAM1 (gene 3383)
As to the kind of experiment: BSK_KF3CT_ICAM1: BioMAP Diversity Plus: KF3CT Assay for Intercellular Adhesion Molecule 1 (ICAM1) Biomarker Activity (AID 2283067). The note with it: primary human keratinocytes with fibroblasts; actives raise or lower the signal. An outline of the steps: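 ELISA readout of ICAM-1; KF3CT human skin co-culture (keratinocytes + foreskin fibroblasts), 24 h post-dose; gain/loss fit vs DMSO baseline.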

Read-out in assay [6]: Interferon-gamma inducible Protein 10 (IP10), CXCL10 (gene 3627)
Description: BSK_KF3CT_IP10: BioMAP Diversity Plus: KF3CT Assay for Interferon-gamma inducible Protein 10 (IP10) Biomarker Activity (AID 2283068). The note with it: primary human keratinocytes with fibroblasts; actives raise or lower the signal. An outline of the steps:
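KF3CT co-culture (keratinocytes + foreskin fibroblasts), 24 h compound, IP-10 by ELISA; bidirectional fit vs DMSO baseline.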

Assay [7] can be described thus: BSK_KF3CT_SRB: Viability Assessment in the BioMAP Diversity Plus: KF3CT Assay (AID 2283069).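 Note: read 24 h after compound addition.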 The note with it: primary human keratinocytes with fibroblasts. The method, boiled down: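 Overt cytotoxicity is assessed as total protein by sulforhodamine B staining in parallel human skin co-cultures at 24 h after dosing. DMSO serves as negative control and baseline.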

Read-out in assay [8]: Interleukin-1 alpha (IL1a), IL1A (gene 3552)
As to the kind of experiment: BSK_KF3CT_IL1a: BioMAP Diversity Plus: KF3CT Assay for Interleukin-1 alpha (IL1a) Biomarker Activity (AID 2283070). The note with it: primary human keratinocytes with fibroblasts; actives raise or lower the signal. The method, boiled down:
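Readout is IL-1a level by ELISA, compared bidirectionally with DMSO as baseline. Cells: human keratinocytes co-cultured with foreskin fibroblasts, harvested 24 h post-dose.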

Read-out in assay [9]: TIMP metallopeptidase inhibitor 2 (TIMP2), TIMP2 (gene 7077)
As to the kind of experiment: BSK_KF3CT_TIMP2: BioMAP Diversity Plus: KF3CT Assay for TIMP metallopeptidase inhibitor 2 (TIMP2) Biomarker Activity (AID 2283071). The note with it: primary human keratinocytes with fibroblasts; actives raise or lower the signal. The method, boiled down:
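TIMP-2 measured by ELISA at 24 h in human keratinocyte/fibroblast primary co-cultures exposed to chemicals. Both increases and decreases were fitted against DMSO. Parallel cultures were stained with SRB for total protein as an overt-cytotoxicity check.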

Read-out in assay [10]: Vascular cell adhesion molecule 1 (VCAM1), VCAM1 (gene 7412)
As to the kind of experiment: BSK_hDFCGF_VCAM1: BioMAP Diversity Plus: hDFCGF Assay for Vascular cell adhesion molecule 1 (VCAM1) Biomarker Activity (AID 2283065). The note with it: primary human foreskin fibroblasts; actives raise or lower the signal. An outline of the steps: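 ELISA read-out of VCAM-1 on human skin fibroblasts, 24 h post-dose; gain or loss of signal fitted bidirectionally against DMSO baseline.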

The source made the active and inactive calls. Rule for the calls: active = hit-call score of the fitted dose curve at least 0.9, where 1 is the maximum; inactive = score below 0.9.

In the case of `CC(O)CC(C)(C)O` (stereo not given), the outcome in assay [1], in [2], in assay [3], in assay [4], in assay [5] and in assay [6] was inactive. Also, the result in [7], in [8] and in [9] was inactive.
On to `Cc1oc2c(NC(=O)c3c(Cl)cccc3Cl)cccc2c1C(C)(C)O`, for which the AC50 (usually the concentration giving half of the maximal activity seen) is 12.3 µM (active) in assay [1], 10.7 µM (active) in assay [3], 14.2 µM (active) in assay [4] and 5.2 µM (active) in assay [9]. Also, the result in assay [2], in assay [5], in assay [6], in [7] and in [8] was inactive.
For `CCOC(=O)O[C@H](C)OC(=O)c1ccc2c(c1)cc(C(=O)NC1CCN(C(C)C)CC1)n2Cc1cc(-c2ccc(Cl)s2)on1`, the AC50 in [1] was 4.35 µM (active); in [2], 6.08 µM (active); in [3] it was 6.2 µM (active); in [4], 3.81 µM (active); in assay [5], 9.05 µM (active); in assay [6], 10.4 µM (active). The AC50 in assay [7] is 6.24 µM (active); in assay [8] it was 6.3 µM (active); in [9], 7.43 µM (active).
Take `CO[C@H]1/C=C/O[C@@]2(C)Oc3c(C)c(O)c4c(O)c(c(/C=N/N5CCN(C)CC5)c(O)c4c3C2=O)NC(=O)/C(C)=C\C=C\[C@H](C)[C@H](O)[C@@H](C)[C@@H](O)[C@@H](C)[C@H](OC(C)=O)[C@@H]1C`: the outcome in assay [1], in [2], in [10], in assay [4], in [5] and in [7] was inactive. Besides, the outcome in [8] and in assay [9] was inactive.
For the compound `CCCCOC(=O)c1ccc(O)cc1`, the result in assay [1], in assay [2], in assay [3], in [4], in [5] and in assay [7] was inactive. Further, the result in assay [8] and in assay [9] was inactive.
In the case of `CCCCCCCCN(C)CCCCCCCC`, the outcome in assay [1], in [2], in assay [3], in assay [4], in assay [5] and in assay [7] was inactive. Also, the outcome in assay [8] and in assay [9] was inactive.
With `C[C@]12CC[C@@H]3c4ccc(O)cc4CC[C@H]3[C@@H]1CCC2=O`, the result in [1], in assay [2], in assay [3], in assay [4], in [5] and in assay [6] was inactive. Moreover, the outcome in assay [7], in assay [8] and in assay [9] was inactive.
Turning to `CC[C@@H]1C[C@H](N(Cc2cc(C(F)(F)F)cc(C(F)(F)F)c2)C(C)=O)c2cc(C(F)(F)F)ccc2N1C(=O)OC(C)C`, the result in assay [1], in assay [2], in [3], in assay [4], in assay [5] and in assay [7] was inactive. Besides, the outcome in assay [8] and in assay [9] was inactive.
With `CCCCCCCCCCCO`, the outcome in [1], in assay [3], in assay [4], in assay [5], in [7] and in [8] was inactive. For the same compound, the result in assay [9] was inactive. The AC50 in assay [2] was 32.1 µM (active).
Regarding `CN1C(=O)N(c2ccccc2Br)Cc2cnc(Nc3ccc4c(c3)OCC(CO)O4)nc21` (stereo not given), the AC50 in assay [1] is 6.79 µM (active); in [2], 22.2 µM (active); in assay [3], 9.31 µM (active); in assay [4] it was 3.21 µM (active); in assay [7], 16.2 µM (active); in [8], 10.4 µM (active). Moreover, in [9], the AC50 is 13.7 µM (active). Moreover, in [5], the outcome was inactive.
Consider `CCO[Si](CCCNC(N)=O)(OCC)OCC`, for which the result in assay [1], in assay [2], in assay [3], in [4], in assay [5] and in [7] was inactive. The outcome in assay [8] and in [9] was inactive.
As for `O=C1O[C@H]([C@@H](O)CO)C(O)=C1O`, the result in assay [1], in [2], in assay [3], in assay [4], in [5] and in assay [7] was inactive. Moreover, the result in assay [8] and in [9] was inactive.
In the case of `Oc1ccccc1`, the outcome in assay [1], in [2], in assay [3], in [4], in assay [5] and in [6] was inactive. Moreover, the result in [7], in [8] and in assay [9] was inactive.
As for `CC(C)(C)c1csc(-c2cc3cc(OCc4ccccc4CC(=O)O)ccc3o2)n1`, the AC50 in [1] is 15.5 µM (active); in assay [2], 15.2 µM (active); in assay [3], 14.5 µM (active); in assay [4], 11.3 µM (active); in assay [5] it was 24.3 µM (active); in assay [6], 9.6 µM (active). For the same compound, the AC50 in assay [7] was 12.6 µM (active); in assay [8] it was 33 µM (active); in assay [9] it was 20.3 µM (active).
Turning to `CCCCCCCCOC(=O)c1cc(O)c(O)c(O)c1`, the concentration at half-maximal activity (AC50) in assay [1] is 37.8 µM (active); in assay [2] it was 19.7 µM (active); in assay [3] it was 37.6 µM (active); in assay [4] it was 15.2 µM (active); in assay [5] it was 29.2 µM (active); in [6] it was 12.3 µM (active). Also, the AC50 is 15.3 µM (active) in [7], 25.5 µM (active) in assay [8] and 13.2 µM (active) in assay [9].
Take `O=CCCCC=O`: the AC50 in assay [1] is 13.9 µM (active); in [2], 32.4 µM (active); in assay [3], 31.6 µM (active); in assay [4] it was 34 µM (active); in assay [5] it was 33.6 µM (active); in assay [6], 33 µM (active). The AC50 in assay [7] is 34.1 µM (active); in assay [8] it was 31.2 µM (active); in [9] it was 26.2 µM (active).
In the case of `CCCCCCCC[Si](OCC)(OCC)OCC`, the result in [1], in [2], in assay [3], in [4], in assay [5] and in assay [7] was inactive. Also, the result in [8] and in [9] was inactive.
Turning to `Cc1cn([C@H]2C[C@H](N=[N+]=[N-])[C@@H](CO)O2)c(=O)[nH]c1=O`, the result in assay [1], in [2], in [3], in [4], in assay [5] and in assay [7] was inactive. The outcome in [8] and in [9] was inactive.
`CCN(Cc1cccc(S(=O)(=O)O)c1)c1ccc(C(=C2C=CC(=[N+](CC)Cc3cccc(S(=O)(=O)O)c3)C=C2)c2ccccc2S(=O)(=O)[O-])cc1`: the result in assay [1], in [2], in assay [3], in assay [4], in assay [5] and in assay [7] was inactive. Moreover, the result in assay [8] and in [9] was inactive.

The record behind these values is PubChem BioAssay (EPA / NIEHS).
